Test [1] is described as follows: Cell Viability - HepG2 (AID 433; calls by dose curve;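 further: potency means the concentration at half of the fitted maximal effect; cells exposed to compound for 40 hours; potency for ATP loss meaning cytotoxicity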). As to conditions: qHTS. The procedure, abridged:
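HepG2 hepatocellular carcinoma cells (1500/well) were treated with compounds for 40 h at 37 °C in complete medium; intracellular ATP was read by CellTiter-Glo luminescence. Data were normalized to DMSO and 100 uM tamoxifen, and AC50 came from Hill fits.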
In general terms: qHTS replaces the single test concentration by a dilution series.

A short description of test [2]: Cell Viability - SH-SY5Y (AID 544).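 Further: cells exposed to compound for 40 hours; nearly all actives have a fitted effect of over 55% in size.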 As to conditions: SH-SY5Y neuroblastoma cell viability; viability change, negative = cytotoxic: at 92.2 µM (top of the series). The procedure, abridged: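 Luminescent ATP read-out (CellTiter-Glo) measures loss of viable SH-SY5Y neuroblastoma cells after 40 hr compound exposure at 37 °C. AC50 values derive from standard Hill modelling of qHTS concentration-response data.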

Test [3] is described as follows: Cell Viability - Mesenchymal (AID 546).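 Further: cells exposed to compound for 40 hours before reading.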 As to conditions: mesenchymal cells viability, qHTS; series mostly up to 91.7 µM. The procedure, abridged: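 Normal human renal glomerulus-derived kidney mesenchymal cells, 1000 per well in complete medium, were treated with compounds for 40 hr at 37 °C. Viability was read as intracellular ATP by CellTiter-Glo luminescence; AC50 values came from Hill-equation fits of qHTS concentration-response data.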

Test [4] can be described thus: Cellular Toxicity (caspase-3) HepG2 (AID 654).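 Further: cells exposed to compound for 16 hours before reading.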 As to conditions: HepG2 caspase-3 activation, luminescence, 0% = DMSO only, 100% = tamoxifen; series mostly up to 92.2 µM. The procedure, abridged: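 Cells plated 5 hr at 37 °C, compound added, incubated 16 hr at 37 °C. Caspase-Glo 3/7 reagent followed, 20 min at room temperature, then luminescence read. Activation scored as signal increase; AC50 from Hill fit.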

Test [5] is described as follows: Cellular Toxicity (caspase-3) HUV-EC-C (AID 656). As to conditions: HUV-EC-C cells, caspase-3 activation (apoptosis), vehicle = 0, 100 µM tamoxifen = 100%; series mostly up to 92.2 µM. In outline: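 HUV-EC-C endothelial cells, 1000/well, were pre-incubated 5 hr at 37°C, then exposed to compounds for 16 hr at 37°C. Caspase-Glo 3/7 luminescence was read after 20 min at room temperature. AC50 came from Hill fits, normalized to DMSO and 100 uM tamoxifen.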

Test [6] in a line: Cellular Toxicity (caspase-3) Mesangial (AID 660).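 Further: combined caspase 3 and 7 activity read by Caspase-Glo luminescence; cells exposed to compound for 16 h before the caspase read.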 As to conditions: mesangial cells, normalized: DMSO 0%, 100 µM tamoxifen 100%; series mostly up to 91.7 µM. The procedure, abridged:
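Mesangial cells, 1000/well, 5 h settle at 37 °C; compound 16 h, 37 °C; Caspase-Glo 3/7 reagent 20 min RT; luminescence. Norm.: DMSO = 0%, tamoxifen 100 uM = 100%. AC50, Hill fit.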

A short description of test [7]: Cellular Toxicity (caspase-3) SK-N-SH (AID 661).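 Further: 0% = DMSO basal and 100% = 10 µM staurosporine.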 As to conditions: SK-N-SH caspase-3 activation, qHTS; series mostly up to 91.7 µM. In outline:
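Human neuroblastoma SK-N-SH, 1500 cells/well, 5 hr pre-incubation, then compound 16 hr, 37 °C. Caspase-Glo 3/7 reagent, 1 hr RT, luminescence. Norm. to DMSO/10 uM staurosporine; Hill-fit AC50.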

A short description of test [8]: Cellular Toxicity (caspase-3) Hek293 (AID 664).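 Further: cells exposed to compound for 16 h at 37 °C before readout.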 As to conditions: HEK293 caspase-3 activation, DMSO = 0%, 100 µM tamoxifen = 100%; at 92.2 µM (top of the series). In outline: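 Cells plated, 5 hr at 37 °C; compounds added; 16 hr at 37 °C; Caspase-Glo 3/7 reagent, 20 min RT; luminescence read. Activation expressed relative to DMSO and 100 uM tamoxifen, AC50 by Hill model.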

Test [9] can be described thus: Cellular Toxicity (caspase-3) NIH 3T3 (AID 666).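 Further: caspase signal read after 16 h compound exposure; 0% = DMSO basal and 100% = 100 µM tamoxifen stimulation.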 As to conditions: NIH 3T3 caspase-3 activation, apoptosis/toxicity; series mostly up to 92.2 µM. The procedure, abridged:
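Luminescence from aminoluciferin released by caspase-3/7 cleavage of a peptide substrate served as read-out. Mouse fibroblast NIH 3T3 cells were exposed to compounds over a concentration range for 16 hours, and AC50 values came from standard Hill modelling.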

Test [10] in a line: Cell Viability - LYMP2-023 (AID 975).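 Further: cellular ATP measured by luciferase luminescence as viability proxy; cells exposed to compound for 24 hours at 37 °C; plate controls were DMSO only for no effect and 92 µM tetraoctylammonium bromide control for full effect; nearly all actives have a fitted effect of over 55% in size.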 As to conditions: LYMP2-023 lymphoblastoid cell viability; series mostly up to 92.2 µM. In outline: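 2500 cells/well, 5 hr 37 C; cpd 24 hr 37 C; CellTiter-Glo, 30 min RT; luminescence. qHTS conc-response, Hill fit -> AC50. Pos ctrl tetraoctylammonium bromide.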
Test [11] can be described thus: Cell Viability - LYMP2-014 (AID 983).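 Further: cells exposed to compound for 24 h at 37 °C; plate controls were DMSO only for no effect and 92 µM tetraoctylammonium bromide for full effect; nearly all actives have a fitted effect of over 50% in size.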 As to conditions: LYMP2-014 lymphoblastoid cells, viability qHTS; series mostly up to 92.2 µM. In outline:
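Luminescent ATP signal (CellTiter-Glo, 30 min at room temperature) serves as the viability read-out after 24 hr compound exposure at 37 C. Cells were seeded at 2500 per well and settled 5 hr beforehand.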

Test [12] can be described thus: Cell Viability - LYMP2-026 (AID 989).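 Further: cells exposed to compound for 24 h at 37 °C; on the % scale 0 is the no-effect control and ±100 the full control effect; nearly all actives have a fitted effect of over 50% in size.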 As to conditions: LYMP2-026 lymphoblastoid cell viability, qHTS; series mostly up to 92.2 µM. The procedure, abridged: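 Luminescent ATP signal (CellTiter-Glo, 30 min room temperature) measures viable lymphoblastoid cells after 24 hr compound treatment at 37 C. Decreased ATP reflects acute toxicity; AC50 values come from Hill-equation modeling.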

Test [13] concerns the target Peroxisome proliferator-activated receptor delta (Homo sapiens) (UniProt Q03181). As to the kind of experiment: qHTS assay for small molecule agonists of peroxisome proliferator-activated receptor delta signaling (AID 588534; calls by dose curve;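 further: 0% = DMSO basal wells and 100% = positive control agonist at 10 µM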). As to conditions: HEK293T PPARdelta-UAS-bla, beta-lactamase ratio, 18 h; series mostly up to 76.7 µM. The procedure, abridged:
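Fluorescence from CCF4 substrate cleavage by beta-lactamase reporter, read 2 hrs at RT, measured agonist activity. Compounds were tested with 18 hrs exposure at 37 C. Concentration-response data fitted to Hill equation.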

Test [14] deals with Vitamin D3 receptor (Homo sapiens) (UniProt P11473). Description: qHTS assay for small molecule antagonists of vitamin D receptor signaling (AID 588541; calls by dose curve;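 further: receptor activated by calcitriol during compound treatment; on the % scale 0 is the no-effect control and ±100 the full control effect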). As to conditions: HEK293T VDR-UAS-bla, beta-lactamase ratio, antagonist mode; series mostly up to 76.7 µM. In outline:
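VDR-UAS-bla HEK293T cells (2000/well, 2% charcoal-stripped FBS) were treated with titrated compounds plus 1-alpha,25-dihydroxyvitamin D3 (50 nM or 3 nM final) for 16 h at 37 C. CCF4 beta-lactamase fluorescence was read; Hill fits gave IC50.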

For test [15] the target is unchanged. Description: qHTS assay for small molecule agonists of vitamin D receptor signaling (AID 588543; calls by dose curve;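 further: 0% = DMSO basal and 100% = reference agonist control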). As to conditions: HEK293T VDR-UAS-bla, beta-lactamase ratio, 16 h; series mostly up to 76.8 µM. In outline: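 GeneBLAzer VDR-UAS-bla HEK293T cells in 2% charcoal-stripped FBS medium were dosed with compound titrations for 16 h at 37 °C; CCF4 β-lactamase readout (405 nm ex, 460/530 nm em). EC50 and efficacy from Hill fits, normalized to 50 nM calcitriol (100%) and DMSO (0%).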

Test [16] can be described thus: qHTS assay for small molecule disruptors of the mitochondrial membrane potential - 1 hr assay (AID 651754; calls by dose curve; further: nearly all actives have a fitted effect of over 35% in size; further: potency means the concentration at half of the fitted maximal effect). As to conditions: series mostly up to 92.2 µM. In outline: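 HepG2, 2,000 cells/well, overnight attachment; cpd or DMSO 1 hr, 37C/5% CO2; Mito-MPS dye 30 min, 37C; fluorescence monomer (490/535) and aggregate (540/590).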
A short description of test [17]: qHTS assay for small molecule agonists of the antioxidant response element (ARE) signaling pathway measured by Nrf2-dependant transcriptional activity - cell viability counter screen (AID 720653; active means well fitted curve in the direction sought with a large enough effect in the repeat runs; an effect the other way counts as inactive or inconclusive; further: on the % scale 0 is the no-effect control and ±100 the full control effect). As to conditions: ARE-bla HepG2 viability, CellTiter-Glo ATP luminescence, 16 h; active compounds read low. In outline:
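ARE-bla HepG2 cells (2,000/well) rested 5 hrs at 37C/5% CO2, then exposed to compounds in DMSO for 16 hrs. Viability was read in the same wells as intracellular ATP by luminescence, 30 min at room temperature after reagent addition.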

The target in test [18] is Voltage-gated inwardly rectifying potassium channel KCNH2 (Homo sapiens) (UniProt Q12809). Description: qHTS Assay for Small Molecule Inhibitors of the Human hERG Channel Activity (AID 588834).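 Further: lower thallium flux fluorescence means stronger hERG block; nearly all actives have a fitted effect of over 50% in size.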 Further: potency means the concentration at half of the fitted maximal effect. As to conditions: U2OS BacMam hERG, FluxOR thallium flux fluorescence; series mostly up to 92.2 µM. In outline: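 U2OS cells transduced with hERG via BacMam (MOI ~100), plated 2000/well, loaded with FluxOR thallium dye, compound ~10 min, then stimulation buffer; fluorescence decrease read kinetically; AC50 from Hill fits.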

A short description of test [19]: qHTS assay for small molecule activators of the p53 signaling pathway (AID 651743; active means well fitted activation curve with a large enough effect in the signal ratio, not every such curve was filed as active; the % refers to the signal ratio; further: % of control where 0% means no effect). As to conditions: HCT-116 p53RE-bla, beta-lactamase FRET ratio, 16 h; activation: active compounds read high. In outline:
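Cell-based beta-lactamase reporter (p53 response elements, HCT-116 background). After a 5-hour preincubation, cells received compound for 16 hours at 37 C; substrate development ran 2 hours at room temperature.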

Test [20] has as its target Nuclear receptor ROR-gamma (Homo sapiens) (UniProt P51449). As to the kind of experiment: qHTS assay for small molecule antagonists of the retinoid-related orphan receptor gamma (ROR-gamma) signaling pathway (AID 651802).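 Further: CHO cells with doxycycline-induced ROR-gamma expression; luciferase reporter luminescence driven by ROR response element; on the % scale 0 is the no-effect control and ±100 the full control effect; nearly all actives have a fitted effect of over 60% in size.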 As to conditions: ROR-gamma antagonist cell reporter assay; series mostly up to 92.2 µM. In outline:
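CHO, TET-inducible ROR + RORE-LUC reporter, 1536-well qHTS. Compound pinned, doxycycline added, 16hr 37C/5% CO2. ONE-Glo, 30 min RT, luminescence; signal drop scored as antagonism.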

A number with no mark means an inactive call. Inconclusive results are not listed. Activity calls are given as the source filed them. Unless noted, the call rests on the fitted dose curve; in most records, active means well fitted curve in the direction sought with a large enough effect; inconclusive means small, poorly fitted or top-dose-only effect, or another doubt; inactive means no such curve, though single readings can be large; an effect the other way counts as inactive or inconclusive.

Vitamin D3 receptor (Homo sapiens), sequence (P11473 whole entry, looked up): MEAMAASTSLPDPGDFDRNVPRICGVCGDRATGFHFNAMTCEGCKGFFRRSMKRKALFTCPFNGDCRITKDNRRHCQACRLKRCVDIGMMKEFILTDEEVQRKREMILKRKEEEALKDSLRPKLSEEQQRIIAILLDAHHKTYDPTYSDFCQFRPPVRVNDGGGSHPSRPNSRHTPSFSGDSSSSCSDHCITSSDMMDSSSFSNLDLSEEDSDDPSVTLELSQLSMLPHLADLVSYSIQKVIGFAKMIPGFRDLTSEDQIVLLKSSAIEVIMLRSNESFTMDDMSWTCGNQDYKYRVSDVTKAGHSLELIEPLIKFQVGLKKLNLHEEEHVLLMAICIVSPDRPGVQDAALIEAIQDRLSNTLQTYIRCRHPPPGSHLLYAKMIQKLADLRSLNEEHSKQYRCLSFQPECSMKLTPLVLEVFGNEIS
Peroxisome proliferator-activated receptor delta (Homo sapiens), sequence (Q03181 whole entry, looked up): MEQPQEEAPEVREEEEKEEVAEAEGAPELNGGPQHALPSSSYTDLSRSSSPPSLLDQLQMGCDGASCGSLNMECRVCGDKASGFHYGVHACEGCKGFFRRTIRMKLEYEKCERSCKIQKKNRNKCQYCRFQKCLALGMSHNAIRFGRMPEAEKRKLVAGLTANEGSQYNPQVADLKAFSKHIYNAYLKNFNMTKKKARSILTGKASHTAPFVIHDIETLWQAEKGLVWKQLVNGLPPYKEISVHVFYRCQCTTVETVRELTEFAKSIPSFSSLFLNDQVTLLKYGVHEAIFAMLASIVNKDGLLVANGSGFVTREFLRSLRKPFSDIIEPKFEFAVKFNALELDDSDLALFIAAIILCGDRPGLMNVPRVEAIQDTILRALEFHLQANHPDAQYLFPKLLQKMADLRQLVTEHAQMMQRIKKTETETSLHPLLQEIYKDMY
Nuclear receptor ROR-gamma (Homo sapiens), sequence (P51449 whole entry, looked up): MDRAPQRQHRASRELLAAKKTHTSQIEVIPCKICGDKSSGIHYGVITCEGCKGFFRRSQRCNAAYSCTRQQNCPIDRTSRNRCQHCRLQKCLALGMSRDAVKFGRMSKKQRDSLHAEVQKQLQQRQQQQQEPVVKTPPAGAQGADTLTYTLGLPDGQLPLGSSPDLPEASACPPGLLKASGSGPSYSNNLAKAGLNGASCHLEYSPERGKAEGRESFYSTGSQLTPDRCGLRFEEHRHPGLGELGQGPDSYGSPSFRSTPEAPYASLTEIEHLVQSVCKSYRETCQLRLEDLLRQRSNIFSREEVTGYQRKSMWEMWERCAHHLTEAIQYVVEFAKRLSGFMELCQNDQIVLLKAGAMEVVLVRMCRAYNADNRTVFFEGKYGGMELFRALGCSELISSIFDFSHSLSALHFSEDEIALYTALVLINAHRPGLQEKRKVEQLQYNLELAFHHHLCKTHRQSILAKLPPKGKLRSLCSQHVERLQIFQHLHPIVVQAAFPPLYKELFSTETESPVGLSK
Voltage-gated inwardly rectifying potassium channel KCNH2 (Homo sapiens), sequence (Q12809 whole entry, looked up): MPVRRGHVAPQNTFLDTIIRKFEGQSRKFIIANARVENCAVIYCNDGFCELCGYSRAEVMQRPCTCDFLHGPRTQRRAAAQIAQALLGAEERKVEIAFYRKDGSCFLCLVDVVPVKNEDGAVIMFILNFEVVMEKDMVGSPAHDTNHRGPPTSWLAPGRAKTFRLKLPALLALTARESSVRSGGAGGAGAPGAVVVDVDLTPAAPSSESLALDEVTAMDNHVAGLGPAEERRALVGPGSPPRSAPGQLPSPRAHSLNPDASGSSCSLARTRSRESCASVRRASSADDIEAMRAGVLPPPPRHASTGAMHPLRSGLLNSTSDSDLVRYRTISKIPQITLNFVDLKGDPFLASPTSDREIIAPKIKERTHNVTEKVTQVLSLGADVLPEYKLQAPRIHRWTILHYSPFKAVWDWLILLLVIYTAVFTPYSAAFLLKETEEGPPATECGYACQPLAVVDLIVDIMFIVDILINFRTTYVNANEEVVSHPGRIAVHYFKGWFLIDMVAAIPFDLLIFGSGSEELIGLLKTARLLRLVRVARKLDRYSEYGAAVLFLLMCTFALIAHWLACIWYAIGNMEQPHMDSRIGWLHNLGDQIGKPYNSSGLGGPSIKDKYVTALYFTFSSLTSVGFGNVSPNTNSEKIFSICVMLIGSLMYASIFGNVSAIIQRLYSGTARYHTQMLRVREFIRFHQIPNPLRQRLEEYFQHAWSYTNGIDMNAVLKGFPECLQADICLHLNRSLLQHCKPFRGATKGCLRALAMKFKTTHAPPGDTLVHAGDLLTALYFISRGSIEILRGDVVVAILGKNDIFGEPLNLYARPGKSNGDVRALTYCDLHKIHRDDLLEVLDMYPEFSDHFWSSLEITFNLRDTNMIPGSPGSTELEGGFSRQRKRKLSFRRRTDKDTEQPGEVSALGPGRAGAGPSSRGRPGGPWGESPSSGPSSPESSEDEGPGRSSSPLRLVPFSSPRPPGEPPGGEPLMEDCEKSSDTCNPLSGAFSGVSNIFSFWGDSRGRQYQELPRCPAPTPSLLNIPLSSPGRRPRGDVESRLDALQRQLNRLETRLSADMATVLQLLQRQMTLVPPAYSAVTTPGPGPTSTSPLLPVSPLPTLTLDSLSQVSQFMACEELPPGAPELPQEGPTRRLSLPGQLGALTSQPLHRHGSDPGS

Turning to `Clc1cc(Cl)c(Cl)c(Cl)c1`, the Potency in test [1] is more than 92 µM. Also, the Potency entry in [2], in test [3], in test [7], in [9], in test [10] and in test [11] was “inactive” throughout. The Potency result in test [12] and in test [16] was “inactive” in each case. The compound was classed as inactive in test [4], in test [5], in [6], in test [13], in test [14] and in test [15]. In test [8], the caspase-3 activation was -0.644%. In addition, the max response in test [17] was -5.74%.

`O=[N+]([O-])c1ccccc1O`: the Potency in test [1] is more than 92 µM. Also, the Potency entry in test [2], in test [3], in test [7], in test [9], in test [10] and in test [12] was “inactive” each time. Also, the Potency result in [18], in test [16] and in [20] was “inactive” throughout. The compound was called inactive in test [5] and in [6]. In addition, the caspase-3 activation in test [8] was -0.522%. Besides, the activation in test [19] was -2.01%. In test [17], the max response was 5.01%.

On to `C=CC(=O)OCC(C)C`, for which the Potency in test [1] was more than 92 µM. In addition, the Potency result in test [2], in test [3], in test [7], in test [9], in [10] and in [11] was “inactive” each time. The Potency entry in [12], in test [18] and in test [20] was “inactive” in each case. The compound was called inactive in test [4], in test [13], in test [14] and in test [15]. Further, in [8], the caspase-3 activation is -0.317%. The activation in test [19] was -0.853%. Also, in [17], the max response was -10.1%.

`N#CC(Br)Br`: in test [1], the Potency was more than 92 µM. Moreover, the Potency result in test [2], in test [3], in test [7], in test [9], in test [12] and in test [18] was “inactive” throughout. For the same compound, the Potency result in test [16] and in test [20] was “inactive” throughout. For the same compound, the call in test [5], in [6] and in test [13] was inactive. Besides, in test [8], the caspase-3 activation was 5.88%. In addition, the max response in [17] was -8.42%.

As to `CN(C)c1ccc(N)cc1`, the values for the Potency in test [1], in [18] and in test [16] were more than 92 µM, 35.5 µM (active) and 29.8 µM (active), respectively. In addition, in test [2], the viability change, negative = cytotoxic is -91.2% (active). Further, the Potency result in [3], in [7] and in test [9] was “inactive” in each case. Moreover, the result in test [4], in [6], in test [13], in test [14] and in [15] was inactive. In addition, in [8], the caspase-3 activation is 2.4%. Also, the activation in test [19] was -3.55%. In [17], the max response is -16.3%.

For `CCCCOCC1CO1` (centres undefined), in test [1], the Potency is more than 92 µM. Moreover, the Potency result in [2], in test [3], in test [9], in [10], in test [11] and in test [12] was “inactive” throughout. Further, the Potency result in test [18], in test [16] and in test [20] was “inactive” throughout. The result in test [4], in test [5], in [6], in test [13], in test [14] and in test [15] was inactive. Also, the caspase-3 activation in test [8] was 3.87%. Moreover, the activation in test [19] was -1.31%.

In the case of `c1ccc2c(c1)CCNC2`, in test [1], the Potency was more than 92 µM. For the same compound, the Potency entry in test [2], in [3], in [7], in test [9], in [11] and in test [12] was “inactive” in each case. Further, the Potency result in [16] and in test [20] was “inactive” in each case. Further, the compound was called inactive in test [4], in test [5], in test [13], in [14] and in test [15]. Further, the caspase-3 activation in test [8] is -0.664%. Further, the activation in [19] was -2.09%.

With `Nc1ccc(Cl)c(Cl)c1`, the Potency in test [1] was more than 92 µM. Also, the Potency entry in test [2], in [3], in test [9], in test [10], in test [12] and in test [18] was “inactive” throughout. Moreover, the Potency result in [16] and in test [20] was “inactive” throughout. The compound was classed as inactive in test [4], in test [5], in test [6], in test [13], in [14] and in test [15]. The activation in [19] was 0.678%. For the same compound, the max response in test [17] was -17.9%.
